# Assay outcomes deposited in PubChem BioAssay by National Center for Advancing Translational Sciences (NCATS).
# Pol beta inh – inhibitors of human DNA polymerase beta | P06746 | Pol beta primer extension/strand displacement, fluorescence kinetic | Potency, µM (doses to about 114 µM), most hits filed as inhibitors | 340,000 compounds, 1.3% hits
#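 Pol beta (10 nM) and compounds were preincubated 15 min at room temperature, then 50 nM substrate (final) started primer extension/strand displacement. Reads were taken at 0 and 10 min; concentration-response data were fitted to a four-parameter Hill equation.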
# Pol iota inh – blocks human DNA polymerase iota activity; Pol iota fluorescent replication assay, 10 min; Q9UNA4; Potency, µM (titrated, usually from 115 µM), hits mostly inhibitors; 390,000 compounds, 1% hits
# Target sequence (Q9UNA4 whole entry, looked up): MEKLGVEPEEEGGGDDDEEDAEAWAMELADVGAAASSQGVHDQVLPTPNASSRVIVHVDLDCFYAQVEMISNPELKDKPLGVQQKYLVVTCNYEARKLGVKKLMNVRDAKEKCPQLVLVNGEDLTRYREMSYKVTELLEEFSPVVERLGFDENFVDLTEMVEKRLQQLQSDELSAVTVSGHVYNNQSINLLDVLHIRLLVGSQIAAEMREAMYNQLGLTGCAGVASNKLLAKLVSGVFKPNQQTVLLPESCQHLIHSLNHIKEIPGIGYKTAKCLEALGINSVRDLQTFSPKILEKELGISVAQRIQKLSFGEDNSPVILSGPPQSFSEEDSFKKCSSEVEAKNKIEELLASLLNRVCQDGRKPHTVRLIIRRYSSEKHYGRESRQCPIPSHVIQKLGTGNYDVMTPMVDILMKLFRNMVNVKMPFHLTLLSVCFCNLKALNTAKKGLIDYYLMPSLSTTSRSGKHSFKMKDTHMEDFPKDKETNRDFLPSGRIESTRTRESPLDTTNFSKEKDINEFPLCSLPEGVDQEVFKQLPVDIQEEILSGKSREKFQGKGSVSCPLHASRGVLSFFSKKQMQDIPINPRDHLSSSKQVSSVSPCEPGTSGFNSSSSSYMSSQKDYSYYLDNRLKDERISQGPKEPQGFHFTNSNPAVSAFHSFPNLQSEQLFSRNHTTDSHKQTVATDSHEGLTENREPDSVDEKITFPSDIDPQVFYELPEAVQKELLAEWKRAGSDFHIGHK
#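 Fluorescent replication assay read twice, at 0 min and 10 min after adding 50 nM (final) substrate. Enzyme (10 nM) and compounds were first incubated 15 min at room temperature; enzyme-free buffer wells were negative controls.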
# FEN1 inh – inhibitors of human flap endonuclease 1; P39748; Recombinant FEN1 flap cleavage, fluorescence, 15 min; Potency, µM (highest dose often 114 µM), most hits filed as inhibitors; 390,000 compounds, 0.35% hits; note: nearly all actives have a fitted effect of over 65% in size
#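 Read-out was taken twice, immediately and after 15 min, following addition of 50 nM substrate to 10 nM FEN1 that had sat with test compound for 15 min at room temperature. Curves came from a four-parameter Hill model.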
# Pol kappa inh – DNA polymerase kappa (human) inhibition; Q9UBT6; purified Pol kappa, fluorescent DNA synthesis assay, 10 min; Potency, µM (doses to about 107 µM), usual class: inhibitors; 400,000 compounds, 0.53% hits
#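 Inhibition of 10 nM Pol kappa is measured by a fluorescent read-out at 0 and 10 min following addition of 50 nM substrate (final), with a 15-min room-temperature compound preincubation.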
# WRN helicase inh – inhibitors of human WRN helicase; Potency, µM (doses to about 114 µM), most hits filed as inhibitors; AID 651768; 360,000 compounds, 0.46% hits; Q14191; WRN helicase unwinding, fluorescent forked duplex, kinetic; note: nearly all actives have a fitted effect of over 55% in size
#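 Screening of the MLSMR collection measured strand separation of a quenched forked DNA duplex (100 nM) by 20 nM WRN with 2 mM ATP, all final. Compounds were preincubated with enzyme 15 min at room temperature.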
# POLH inh – DNA polymerase eta (human) inhibition | 390,000 compounds, 1.2% hits | Potency, µM (series often up to 114 µM), hits mostly inhibitors | recombinant Pol eta, fluorescent DNA replication assay | Q9Y253
#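 Fluorescent replication assay: 50 nM final substrate added after a 15 min room-temperature compound preincubation with 10 nM enzyme. Signal taken at 0 min and again at 10 min.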
# PGK validate – blocks T. brucei phosphoglycerate kinase. shares compounds with Pol kappa inh. TbPGK coupled GAPDH assay, Kinase-Glo luminescence. Potency, µM (series often up to 57.5 µM), actives largely listed as inhibitors. 500 compounds, 79% hits; note: nearly all actives have a fitted effect of over 65% in size
# POLI cherry-pick – Inhibitors of human DNA polymerase iota, confirmation; 1,500 compounds, 77% hits; shares compounds with Pol kappa inh; Potency, µM, usual class: inhibitors; Pol iota primer extension, TAMRA/BHQ fluorescence
# Numbers stand for hits; - = inactive; ? = inconclusive; . = no result given; [ ] = another dose, or the depositor's remark. An excerpt weighted towards active compounds, which were near 2.4% of everything screened. Calls come from the whole dose curve; as a rule, active = well fitted curve in the direction sought with a large enough effect; inconclusive = small, poorly fitted or top-dose-only effect, or another doubt; inactive = no such curve, though single readings can be large; an effect the other way counts as inactive or inconclusive.
SMILES,Pol beta inh,Pol iota inh,FEN1 inh,Pol kappa inh,WRN helicase inh,POLH inh,PGK validate,others
CC(C(=O)c1ccccc1)[n+]1ccc(Cl)c2ccc(Cl)cc21 (stereo not drawn),.,-,-,-,.,.,.,
COc1ccc(OC)c(-c2c3cc(O)c(=O)cc-3oc3cc(O)c(O)cc23)c1,45µM,?,13µM,?,79µM,.,0.37µM,
NCCCC[C@H](NC(=O)[C@H](CCCN=C(N)N)NC(=O)[C@H](CO)NC(=O)[C@H](CCCN=C(N)N)NC(=O)[C@@H](N)Cc1ccc(O)cc1)C(=O)N[C@@H](Cc1ccc(O)cc1)C(=O)N[C@@H](CO)C(=O)N[C@@H](CO)C(=O)N[C@@H](Cc1c[nH]c2ccccc12)C(=O)N[C@@H](Cc1ccc(O)cc1)C(=O)O,.,.,.,-,.,.,.,
COc1ccc(N=C2SC(C(N)=O)CC(=O)N2Cc2ccc3c(c2)OCO3)cc1 (stereo not drawn),?,40µM,-,89µM,-,28µM,-,
Cc1ccc2nc(-c3ccc(NC(=O)CSc4nc(N)cc(=O)[nH]4)cc3)sc2c1,-,-,-,-,-,-,.,
CCCCNS(=O)(=O)c1ccc2nc(-c3cccnc3)cc(C(=O)NCCCOC)c2c1,-,-,-,-,-,-,.,
O=C(Nc1nc2ccccc2[nH]1)c1ccccc1F,-,-,-,-,-,-,8.2µM,
COc1cccc(Cn2cccc(NC(=O)NCc3ccccc3)c2=O)c1,-,-,-,-,-,-,.,
COc1ccc(/C=C2\SC(=S)N(CCCC(=O)Nc3cccc(C(=O)O)c3)C2=O)cc1OC,-,-,-,-,-,?,.,
O=Cc1cn(-c2ccccc2)nc1-c1cc2cc(O)ccc2oc1=O,56µM,22µM,-,?,?,?,.,POLI cherry-pick=?
C(=C\c1ccnc2ccccc12)/c1ccc(N(Cc2ccccc2)Cc2ccccc2)cc1,.,-,-,-,.,.,.,
COCCNC(=O)/C(C#N)=C/c1ccc(O)cc1,-,-,-,-,-,-,16µM,
CC1=C(C(=O)Nc2ccccc2)C(c2ccc(C(=O)O)cc2)n2nc(SCC(=O)c3ccc(C)cc3)nc2N1 (stereo not drawn),-,?,-,-,.,-,.,
O=C(O)c1ccc(-c2ccc(/C=C3\NC(=O)N(Cc4ccc(Cl)cc4)C3=O)o2)cc1Cl,4.5µM,1.4µM,28µM,4.5µM,22µM,1.3µM,5.8µM,
NCC(=O)N[C@@H](CCCN=C(N)N)C(=O)NCC(=O)N[C@@H](CCC(=O)O)C(=O)N[C@@H](CO)C(=O)O,.,.,.,-,.,.,.,
COc1ccc(-c2cc3ccccc3oc2=O)cc1NC(=O)c1ccc(Br)o1,?,?,-,-,-[11.6 µM],11µM,.,POLI cherry-pick=?
CCN(CCCNC(=O)CNC(=O)c1nn(-c2ccc(OC)cc2)c(=O)c2ccccc12)c1cccc(C)c1,-,-,-,-,-,-,.,
COc1ccc(C(=O)N2CCN(c3nc4c(C)c(Cl)ccc4s3)CC2)c(OC)c1,-,-,-,-,.,-,.,
O=C1CC(c2cc(F)cc(F)c2)c2cc3c(cc2N1)OCO3 (stereo not drawn),-,-,-,-,.,-,.,
COc1ccc(NC(=O)/C(C#N)=C/c2ccc(Br)o2)cc1,10µM,22µM,-,79µM,?,?,.,POLI cherry-pick=?
Cn1c(C(=O)NN)cc2cc(Oc3ccccc3)ccc21,-,-,-,-,-,-,.,
Fc1cccc(/C=N/Nc2nccnc2Cl)c1,-,-,-,-,-,-,16µM,
NC(=O)CC(NC(=O)Cc1cccc2ccccc12)c1ccc(NC2CCCCCC2)c([N+](=O)[O-])c1 (stereo not drawn),-,?,-,-,-,-,.,
COc1ccc(OC)c(NC(=O)Cn2c(=O)cc(-c3ccccc3)c3c(C)nn(C)c32)c1,?,-,-,-,.,?,.,POLI cherry-pick=47
c1ccc(-c2noc(-c3ccc4c(c3)OCO4)n2)nc1,?,-,-,-,-,-,5.8µM,
SMILES,Pol beta inh,Pol iota inh,FEN1 inh,Pol kappa inh,WRN helicase inh,POLH inh,PGK validate,others
Cc1ccc2c(=O)c3cccc(CC(=O)O)c3oc2c1C,.,.,.,-,.,.,.,
O=C(CCS(=O)(=O)c1ccc(Br)cc1)NCc1ccco1,?,-,-,-,-,?,16µM,
COc1cc(/C=N/Nc2nncn2/N=C/c2ccc(O)c(OC)c2)ccc1O,-,20µM,?,-,-,-,?,
CCOC(=O)CCS(=O)(=O)c1nc(-c2ccccc2)cc(C(F)(F)F)n1,-,-,-,-,?,-,.,
O=C(OCc1cc(=O)n2nc(-c3cccs3)sc2n1)c1ccccc1Cl,35µM,?,-,?,.,?,.,
CCC(=O)N1CCc2cc(Br)cc(S(=O)(=O)CCC(=O)NCCc3ccc(C)cc3)c21,-,-,-,-,.,-,.,
O=C(Nc1ccccc1)c1cc(-n2cnnc2)ccc1Cl,-,-,-,-,-,-,.,
Cc1ccnc(NC(=O)c2ccc3c(c2)OCO3)c1,-,-,-,-,-,-,21µM,
CCc1nn2c(=O)cc(COc3cccc(NC(=O)c4ccco4)c3)nc2s1,?,50µM,-,?,-,?,.,POLI cherry-pick=?
C/C=C(\NNC(C)=O)c1ccc(O)cc1,.,-,-,-,.,.,.,
C=C1NC(=O)c2cc(CN(C)c3ccc(C(=O)N[C@@H](CCC(=O)O)C(=O)O)s3)ccc2N1,.,.,.,-,.,.,.,
Cc1nn(C(=O)c2ccccc2F)c(C)c1S(=O)(=O)N1CCOCC1,-,-,-,-,.,-,.,
Cc1nn(-c2nc3ccccc3[nH]2)c(=O)c2ccccc12,-,-,-,-,-,-,2.9µM,
CCCS(=O)(=O)c1cnc(C2COc3ccccc3O2)nc1N (stereo not drawn),-,-,-,-,-,-,18µM,
CCC(=O)N/N=C/c1ccc(-c2ccc([N+](=O)[O-])cc2)o1,?,-,-,-,-,-,.,
C[C@H](NC(=O)CNC(=O)[C@@H](NC(=O)[C@H](Cc1ccccc1)NC(=O)CNC(=O)CNC(=O)[C@@H](N)Cc1ccccc1)[C@@H](C)O)C(=O)N[C@@H](CCCN=C(N)N)C(=O)N[C@@H](CCCCN)C(=O)N[C@@H](CO)C(=O)N[C@@H](C)C(=O)N[C@@H](CCCN=C(N)N)C(=O)N[C@H](CN)CCCCN,.,.,.,-[19.4 µM],.,.,.,
CCN(CC)S(=O)(=O)c1cccc(C(=O)N/N=C/c2ccc(O)c(O)c2O)c1,-,?,?,?,25µM,?,.,POLI cherry-pick=?
O=[N+]([O-])c1ccc2nc(SCc3cn4cc(Cl)ccc4n3)[nH]c2c1,5.6µM,28µM,-,-,?,50µM,.,POLI cherry-pick=?
CCS(=O)(=O)C1=NSC2=NC(=O)/C(=C\c3ccc(OC(=O)c4ccco4)c(OC)c3)C(=N)N21,-,?,-,-,-,?,.,
O=C(O)C1Nc2ccc(Br)cc2C2C=CCC12 (stereo not drawn),1.6µM,?,?,10µM,28µM,3.2µM,18µM,
C=CCn1c(=O)[nH]c2cc(C(=O)N3CCN(c4ccc(C(C)=O)cc4)CC3)ccc2c1=O,35µM,?,-,?,?,?,.,POLI cherry-pick=47
COc1cccc(N=c2oc3c(C)ncc(CO)c3cc2C(=O)Nc2ccccc2OC)c1,-,.,.,.,.,.,.,
